Results: the supplement of paper PMC11732987, “Enantioselective OTUD7B fragment discovery through chemoproteomics screening and high-throughput optimisation” (Communications Chemistry, 2025)

Columns and labels:
Assay in all cases: log2 ratio of Biotin-Ahx-Ub-VS probe labelling (fragment/DMSO); higher = less target engagement (more negative = stronger competition), active = hit call of the paper (q ≤ 0.05, log2 ratio ≤ -1)
Settings in all cases: compound concentration: 200 uM; treatment time: 3 h
USP34 = USP34 (UniProt Q70CQ2)
USP34, sequence (Q70CQ2 whole entry, the tested form may be a part): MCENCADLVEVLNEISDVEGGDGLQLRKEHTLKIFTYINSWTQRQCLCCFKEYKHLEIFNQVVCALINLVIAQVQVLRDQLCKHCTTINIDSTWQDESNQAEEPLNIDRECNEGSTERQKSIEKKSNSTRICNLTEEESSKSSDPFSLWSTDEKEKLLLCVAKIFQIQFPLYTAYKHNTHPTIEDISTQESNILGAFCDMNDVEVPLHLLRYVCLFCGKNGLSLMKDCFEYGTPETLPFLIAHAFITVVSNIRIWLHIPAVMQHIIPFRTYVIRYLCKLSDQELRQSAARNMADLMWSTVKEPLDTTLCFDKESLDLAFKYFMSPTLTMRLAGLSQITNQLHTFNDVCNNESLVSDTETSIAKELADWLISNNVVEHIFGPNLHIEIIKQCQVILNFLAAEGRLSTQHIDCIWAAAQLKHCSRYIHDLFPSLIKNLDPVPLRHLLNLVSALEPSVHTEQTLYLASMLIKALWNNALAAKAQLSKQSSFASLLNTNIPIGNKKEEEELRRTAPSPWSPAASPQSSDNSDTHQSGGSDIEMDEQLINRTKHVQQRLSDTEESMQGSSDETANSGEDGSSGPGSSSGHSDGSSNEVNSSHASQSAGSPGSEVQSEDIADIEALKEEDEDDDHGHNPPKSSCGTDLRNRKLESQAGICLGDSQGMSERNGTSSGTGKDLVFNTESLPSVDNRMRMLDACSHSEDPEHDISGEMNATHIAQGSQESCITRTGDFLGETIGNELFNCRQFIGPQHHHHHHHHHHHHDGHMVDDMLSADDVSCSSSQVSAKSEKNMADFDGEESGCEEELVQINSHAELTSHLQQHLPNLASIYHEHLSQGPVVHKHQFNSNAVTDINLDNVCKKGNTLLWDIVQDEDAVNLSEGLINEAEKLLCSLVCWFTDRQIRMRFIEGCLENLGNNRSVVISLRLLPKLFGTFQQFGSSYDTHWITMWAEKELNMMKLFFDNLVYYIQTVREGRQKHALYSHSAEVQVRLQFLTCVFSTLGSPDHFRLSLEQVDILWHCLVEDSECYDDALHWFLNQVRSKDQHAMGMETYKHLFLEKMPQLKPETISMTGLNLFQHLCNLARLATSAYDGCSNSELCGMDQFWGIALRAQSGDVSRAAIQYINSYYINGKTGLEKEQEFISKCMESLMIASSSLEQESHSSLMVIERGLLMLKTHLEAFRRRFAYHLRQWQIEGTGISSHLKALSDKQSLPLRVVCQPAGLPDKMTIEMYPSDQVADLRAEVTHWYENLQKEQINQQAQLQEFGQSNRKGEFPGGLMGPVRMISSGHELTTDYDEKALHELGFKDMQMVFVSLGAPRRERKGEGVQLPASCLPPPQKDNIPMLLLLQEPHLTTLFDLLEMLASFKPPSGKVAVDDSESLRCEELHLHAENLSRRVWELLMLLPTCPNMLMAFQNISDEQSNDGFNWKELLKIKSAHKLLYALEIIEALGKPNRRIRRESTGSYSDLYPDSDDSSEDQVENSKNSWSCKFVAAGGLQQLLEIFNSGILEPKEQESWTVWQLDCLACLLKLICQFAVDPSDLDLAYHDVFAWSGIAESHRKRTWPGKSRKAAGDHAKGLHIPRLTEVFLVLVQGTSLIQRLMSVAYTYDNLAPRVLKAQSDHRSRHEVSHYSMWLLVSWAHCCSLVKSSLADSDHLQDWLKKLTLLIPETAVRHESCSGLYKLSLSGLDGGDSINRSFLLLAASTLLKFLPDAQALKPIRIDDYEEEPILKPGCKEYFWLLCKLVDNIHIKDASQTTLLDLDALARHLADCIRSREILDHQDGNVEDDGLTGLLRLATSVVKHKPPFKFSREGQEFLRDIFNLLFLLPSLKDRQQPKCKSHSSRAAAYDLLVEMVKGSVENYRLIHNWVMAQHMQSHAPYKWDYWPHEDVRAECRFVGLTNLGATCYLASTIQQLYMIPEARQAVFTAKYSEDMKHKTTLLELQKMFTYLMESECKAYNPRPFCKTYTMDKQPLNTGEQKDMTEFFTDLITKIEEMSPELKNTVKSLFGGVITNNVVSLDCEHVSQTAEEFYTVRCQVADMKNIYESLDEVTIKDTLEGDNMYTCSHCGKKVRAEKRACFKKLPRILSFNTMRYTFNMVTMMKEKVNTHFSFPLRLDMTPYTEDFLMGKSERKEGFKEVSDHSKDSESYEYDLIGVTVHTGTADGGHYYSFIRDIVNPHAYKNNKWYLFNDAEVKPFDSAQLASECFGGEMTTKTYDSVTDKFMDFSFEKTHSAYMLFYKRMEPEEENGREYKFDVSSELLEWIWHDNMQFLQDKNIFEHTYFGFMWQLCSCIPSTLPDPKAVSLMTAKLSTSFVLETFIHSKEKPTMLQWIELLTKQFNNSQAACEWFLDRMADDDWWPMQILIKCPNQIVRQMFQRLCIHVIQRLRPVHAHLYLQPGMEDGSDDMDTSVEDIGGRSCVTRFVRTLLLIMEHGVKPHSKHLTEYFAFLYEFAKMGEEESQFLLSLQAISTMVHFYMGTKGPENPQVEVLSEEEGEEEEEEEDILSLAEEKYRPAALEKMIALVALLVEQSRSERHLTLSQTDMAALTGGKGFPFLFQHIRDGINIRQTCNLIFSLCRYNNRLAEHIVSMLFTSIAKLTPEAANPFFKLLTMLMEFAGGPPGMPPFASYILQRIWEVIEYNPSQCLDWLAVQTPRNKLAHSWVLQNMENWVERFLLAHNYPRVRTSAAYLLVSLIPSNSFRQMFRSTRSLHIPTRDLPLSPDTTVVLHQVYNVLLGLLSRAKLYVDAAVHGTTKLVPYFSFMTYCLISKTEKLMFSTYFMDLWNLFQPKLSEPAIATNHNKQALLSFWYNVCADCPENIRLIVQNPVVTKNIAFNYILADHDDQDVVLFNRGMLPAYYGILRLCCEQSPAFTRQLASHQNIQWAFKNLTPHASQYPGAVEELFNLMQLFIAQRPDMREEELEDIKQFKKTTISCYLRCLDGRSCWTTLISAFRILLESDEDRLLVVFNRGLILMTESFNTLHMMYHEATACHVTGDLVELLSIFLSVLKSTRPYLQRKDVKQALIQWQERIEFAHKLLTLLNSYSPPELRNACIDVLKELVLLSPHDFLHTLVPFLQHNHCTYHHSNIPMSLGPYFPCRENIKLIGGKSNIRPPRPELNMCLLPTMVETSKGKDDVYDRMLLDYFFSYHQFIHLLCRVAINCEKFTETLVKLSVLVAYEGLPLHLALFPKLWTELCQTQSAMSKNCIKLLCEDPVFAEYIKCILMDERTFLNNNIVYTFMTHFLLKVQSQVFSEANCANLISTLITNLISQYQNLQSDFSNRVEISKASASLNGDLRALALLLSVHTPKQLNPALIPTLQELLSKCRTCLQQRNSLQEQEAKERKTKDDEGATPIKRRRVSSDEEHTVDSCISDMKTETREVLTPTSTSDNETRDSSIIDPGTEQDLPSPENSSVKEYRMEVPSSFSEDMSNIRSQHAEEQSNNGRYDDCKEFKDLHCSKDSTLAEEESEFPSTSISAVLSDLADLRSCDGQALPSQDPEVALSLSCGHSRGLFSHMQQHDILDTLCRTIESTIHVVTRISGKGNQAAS
How it was run: (§1)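 Average log2 ratios of fragment over vehicle were obtained by unpaired t-test from global-median-normalised Spectronaut label-free quantities. Proteins with ≥2 unique peptides were included. HEK293T lysate (495 µg per sample) was treated in triplicate with fragment at 200 µM or vehicle for 3 h, then with Biotin-Ahx-Ub-VS at 0.5 µM final for 1 h, and labelled DUBs were NeutrAvidin-enriched and run by diaPASEF LC-MS/MS.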

USP36 = biological target: T1, USP36 (UniProt Q9P275)
T1 sequence (whole entry): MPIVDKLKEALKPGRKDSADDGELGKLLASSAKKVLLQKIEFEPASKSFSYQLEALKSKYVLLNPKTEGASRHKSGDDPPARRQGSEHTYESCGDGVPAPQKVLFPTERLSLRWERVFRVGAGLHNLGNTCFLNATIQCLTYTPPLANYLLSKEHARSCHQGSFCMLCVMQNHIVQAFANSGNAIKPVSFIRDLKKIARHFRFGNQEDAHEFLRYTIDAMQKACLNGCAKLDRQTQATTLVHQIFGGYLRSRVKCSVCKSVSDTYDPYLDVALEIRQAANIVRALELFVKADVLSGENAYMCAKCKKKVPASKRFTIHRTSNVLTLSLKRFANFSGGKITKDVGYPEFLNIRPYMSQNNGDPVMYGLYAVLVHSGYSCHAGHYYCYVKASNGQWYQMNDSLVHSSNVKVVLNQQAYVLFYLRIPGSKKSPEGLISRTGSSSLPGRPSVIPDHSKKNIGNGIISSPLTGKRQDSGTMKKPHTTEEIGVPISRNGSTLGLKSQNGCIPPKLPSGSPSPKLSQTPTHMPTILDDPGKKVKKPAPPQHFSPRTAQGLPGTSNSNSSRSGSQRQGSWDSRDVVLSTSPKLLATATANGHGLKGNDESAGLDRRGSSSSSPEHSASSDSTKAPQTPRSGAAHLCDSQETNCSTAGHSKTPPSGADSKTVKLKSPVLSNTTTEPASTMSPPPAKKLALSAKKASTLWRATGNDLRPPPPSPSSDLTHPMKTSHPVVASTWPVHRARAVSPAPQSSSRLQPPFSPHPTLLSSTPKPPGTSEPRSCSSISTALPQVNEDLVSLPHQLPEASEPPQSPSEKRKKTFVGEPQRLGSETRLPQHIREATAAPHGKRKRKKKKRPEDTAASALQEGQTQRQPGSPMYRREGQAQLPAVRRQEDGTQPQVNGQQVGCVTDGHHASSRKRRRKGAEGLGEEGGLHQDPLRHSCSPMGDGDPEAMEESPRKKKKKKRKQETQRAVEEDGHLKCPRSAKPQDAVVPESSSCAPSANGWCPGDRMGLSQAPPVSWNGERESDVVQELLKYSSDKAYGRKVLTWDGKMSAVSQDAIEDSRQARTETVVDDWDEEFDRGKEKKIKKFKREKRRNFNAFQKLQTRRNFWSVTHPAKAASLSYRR
How it was run: as §1

USP38 = biological target: T2, USP38 (UniProt Q8NB14)
T2 sequence (whole entry): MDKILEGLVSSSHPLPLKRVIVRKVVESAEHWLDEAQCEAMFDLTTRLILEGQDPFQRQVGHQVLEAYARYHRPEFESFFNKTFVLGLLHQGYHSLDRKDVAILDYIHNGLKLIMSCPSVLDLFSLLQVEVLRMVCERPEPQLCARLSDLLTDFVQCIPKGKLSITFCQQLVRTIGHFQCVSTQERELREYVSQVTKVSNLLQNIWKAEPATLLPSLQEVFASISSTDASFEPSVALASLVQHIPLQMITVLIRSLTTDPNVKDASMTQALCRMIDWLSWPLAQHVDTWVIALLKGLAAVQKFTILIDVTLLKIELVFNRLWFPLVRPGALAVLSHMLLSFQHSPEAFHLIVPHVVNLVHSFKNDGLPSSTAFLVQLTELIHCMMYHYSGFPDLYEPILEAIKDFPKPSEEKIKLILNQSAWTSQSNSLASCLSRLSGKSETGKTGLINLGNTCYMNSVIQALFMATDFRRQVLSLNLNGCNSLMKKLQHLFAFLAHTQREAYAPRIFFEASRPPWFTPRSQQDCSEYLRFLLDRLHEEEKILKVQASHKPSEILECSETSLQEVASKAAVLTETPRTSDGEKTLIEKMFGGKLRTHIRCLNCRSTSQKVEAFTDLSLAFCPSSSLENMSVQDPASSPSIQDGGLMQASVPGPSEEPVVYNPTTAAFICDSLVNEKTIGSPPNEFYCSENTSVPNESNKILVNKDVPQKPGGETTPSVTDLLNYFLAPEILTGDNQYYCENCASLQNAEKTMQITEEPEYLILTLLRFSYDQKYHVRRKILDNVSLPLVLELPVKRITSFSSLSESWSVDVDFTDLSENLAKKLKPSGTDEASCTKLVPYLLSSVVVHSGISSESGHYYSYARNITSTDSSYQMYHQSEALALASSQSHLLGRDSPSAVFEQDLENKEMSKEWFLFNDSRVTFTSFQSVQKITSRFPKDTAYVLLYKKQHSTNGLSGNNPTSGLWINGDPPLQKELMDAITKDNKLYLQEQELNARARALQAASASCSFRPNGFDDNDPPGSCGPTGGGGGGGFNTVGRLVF
How it was run: as §1

USP39 = biological target: T3, USP39 (UniProt Q53GS9)
T3 sequence (whole entry): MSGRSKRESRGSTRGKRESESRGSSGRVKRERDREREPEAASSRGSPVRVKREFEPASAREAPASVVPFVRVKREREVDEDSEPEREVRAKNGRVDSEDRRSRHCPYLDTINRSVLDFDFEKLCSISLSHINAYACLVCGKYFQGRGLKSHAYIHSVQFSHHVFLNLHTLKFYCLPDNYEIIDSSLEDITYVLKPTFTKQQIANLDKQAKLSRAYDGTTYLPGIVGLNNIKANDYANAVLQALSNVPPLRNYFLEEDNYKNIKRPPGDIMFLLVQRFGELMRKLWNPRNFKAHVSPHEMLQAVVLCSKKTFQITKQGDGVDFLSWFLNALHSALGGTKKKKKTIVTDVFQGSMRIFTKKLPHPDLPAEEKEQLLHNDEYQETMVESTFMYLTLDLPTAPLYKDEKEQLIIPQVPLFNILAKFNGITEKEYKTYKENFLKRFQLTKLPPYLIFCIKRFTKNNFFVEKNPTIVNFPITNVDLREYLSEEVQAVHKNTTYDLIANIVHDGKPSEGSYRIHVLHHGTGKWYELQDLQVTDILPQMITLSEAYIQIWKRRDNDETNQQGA
How it was run: as §1

USP4 = biological target: T4, USP4 (UniProt Q13107)
T4 sequence (whole entry): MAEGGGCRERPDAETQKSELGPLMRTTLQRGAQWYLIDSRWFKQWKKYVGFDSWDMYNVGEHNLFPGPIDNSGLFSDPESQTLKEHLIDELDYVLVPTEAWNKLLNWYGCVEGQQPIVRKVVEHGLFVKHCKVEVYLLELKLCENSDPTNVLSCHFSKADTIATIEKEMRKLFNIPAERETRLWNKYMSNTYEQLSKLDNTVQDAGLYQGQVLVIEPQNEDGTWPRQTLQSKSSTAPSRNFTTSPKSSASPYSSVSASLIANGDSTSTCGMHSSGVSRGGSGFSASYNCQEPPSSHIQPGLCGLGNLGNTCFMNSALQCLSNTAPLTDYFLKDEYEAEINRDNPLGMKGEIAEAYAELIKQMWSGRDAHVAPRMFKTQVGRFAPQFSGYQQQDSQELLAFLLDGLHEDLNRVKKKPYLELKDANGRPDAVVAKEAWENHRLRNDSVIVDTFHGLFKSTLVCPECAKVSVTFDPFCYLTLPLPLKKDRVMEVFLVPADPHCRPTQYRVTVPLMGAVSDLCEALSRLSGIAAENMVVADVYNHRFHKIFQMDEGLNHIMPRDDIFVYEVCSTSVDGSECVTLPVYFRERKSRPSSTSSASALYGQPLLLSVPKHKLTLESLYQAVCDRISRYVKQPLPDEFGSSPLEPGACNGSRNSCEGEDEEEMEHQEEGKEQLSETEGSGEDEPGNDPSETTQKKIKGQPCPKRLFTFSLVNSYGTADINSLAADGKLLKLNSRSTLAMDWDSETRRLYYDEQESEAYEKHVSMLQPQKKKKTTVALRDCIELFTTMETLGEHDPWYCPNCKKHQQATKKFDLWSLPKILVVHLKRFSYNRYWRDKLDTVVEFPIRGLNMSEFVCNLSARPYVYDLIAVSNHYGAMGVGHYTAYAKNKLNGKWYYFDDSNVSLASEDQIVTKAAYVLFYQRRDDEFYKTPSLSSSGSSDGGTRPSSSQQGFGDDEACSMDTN
How it was run: as §1

Measured: log2 ratio of Biotin-Ahx-Ub-VS probe labelling

Cl.O=C(CCl)N1CCn2ncc(O)c2C1
inactive: USP34 -0.237 | USP36 -0.037 | USP38 -0.188 | USP39 0.194 | USP4 -0.298
